# Compound activity: PubChem BioAssay, Sanford-Burnham Center for Chemical Genomics
# Sampled rows, rich in hits. Any-hit rate of the full collection: about 3%.
# SENP7 inh = SENP7 protease inhibition; Q9BQF6; recombinant SENP7, Z-RLRGG-aminoluciferin luminescence, 40 min; inhibition, % at 5 µM; actives 1.5% (n = 330,000); AID 434973;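 active means inhibition above about 50% at the single test dose, limit read from the data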;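 further: plate controls were DMSO with enzyme for no effect and no enzyme buffer wells for full effect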
# Target sequence (Q9BQF6 706-1050 limits assumed): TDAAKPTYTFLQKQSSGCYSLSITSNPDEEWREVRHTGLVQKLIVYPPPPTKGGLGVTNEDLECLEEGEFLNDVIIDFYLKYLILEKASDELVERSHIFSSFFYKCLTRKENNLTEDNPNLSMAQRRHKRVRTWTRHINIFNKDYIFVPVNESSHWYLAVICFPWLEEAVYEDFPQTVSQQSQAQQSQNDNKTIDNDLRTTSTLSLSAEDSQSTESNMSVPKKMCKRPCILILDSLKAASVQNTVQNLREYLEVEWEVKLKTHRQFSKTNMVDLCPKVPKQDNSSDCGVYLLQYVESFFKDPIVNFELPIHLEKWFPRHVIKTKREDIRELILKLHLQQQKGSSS
# SENP8 block-1 = SENP8 protease inhibition; Q96LD8; purified SENP8, Z-RLRGG-aminoluciferin cleavage, luminescence; inhibition, % at 10 µM; actives 1.2% (n = 330,000); AID 2540; in the data active means inhibition above about 50%
# Target sequence (Q96LD8 whole entry, looked up): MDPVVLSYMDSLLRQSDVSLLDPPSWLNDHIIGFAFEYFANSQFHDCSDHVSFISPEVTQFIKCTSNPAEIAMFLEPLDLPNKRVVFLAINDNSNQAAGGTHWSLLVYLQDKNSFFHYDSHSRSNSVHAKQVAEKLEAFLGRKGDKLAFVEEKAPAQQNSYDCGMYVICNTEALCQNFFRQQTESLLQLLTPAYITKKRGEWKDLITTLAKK
# SENP6 inh = blocks the human protease SENP6 | Q9GZR1 | Recombinant SENP6 catalytic domain, aminoluciferin luminescence | inhibition, % at 10 µM | actives 1.8% (n = 330,000);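 active means inhibition above about 50% at the single tested dose, limit read from the data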;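 further: plate controls were DMSO wells with enzyme for no effect and DMSO wells lacking enzyme for full effect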
# SENP8 block-2 = blocks human SENP8 cleavage of Nedd8 substrate | recombinant SENP8, Nedd8 substrate fluorescence | inhibition, % at 20 µM | actives 0.64% (n = 360,000) | AID 602440; in the data active means inhibition mostly above about 40%, no sharp cut-off; inactive means mostly below about 27%
# PPC-1+TRAIL kill = kills PPC-1 cancer cells in the presence of TRAIL | PPC-1 cells + TRAIL, ATPLite viability luminescence | cell killing (% activity), % at 4 µM or 5 µM | actives 0.41% (n = 220,000) | AID 1443;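 active means cell killing above 50% in the first pass at 4 µM, then a duplicate retest at 5 µM averaging 50% or more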;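 further: plate controls were cells with TRAIL plus DMSO for no effect and medium-only wells lacking cells for full effect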
# TRAIL sens C8 = sensitizes caspase-8 expressing cells to TRAIL; NB7+C8 cells + TRAIL, ATPlite viability luminescence; inhibition (viability loss, TRAIL sensitization), % at 10 µM; actives 1% (n = 360,000); AID 624354;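 active means compounds causing at least 50% loss of cell viability in the single-dose screen, relative to plate controls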
# SENP8 conf = confirmation of human SENP8 protease inhibitors; shares compounds with SENP8 block-2; purified SENP8, Nedd8-AMC/pro-Nedd8 cleavage fluorescence, 30 min; inhibition, % at 25 µM; actives 15% (n = 1,400); AID 624319; in the data active means inhibition mostly above about 39%, no sharp cut-off; inactive means mostly below about 34%
# Active calls of the source: *; / = no result given.
SMILES,SENP7 inh,SENP8 block-1,SENP6 inh,SENP8 block-2,PPC-1+TRAIL kill,TRAIL sens C8,SENP8 conf
COc1ccc(Br)cc1C1CC(=O)N2CN(Cc3ccccc3)CSC2=C1C#N (stereo not given),19.3,31.1,15.9,67.7*,-3.1,-11.5,1.1
CC(=O)Nc1ccc(NC(=O)c2c(C)nn(-c3ccccc3)c2Cl)cc1C,-2.2,2.0,-16.8,9.0,9.8,-2.4,/
CCN(CC)c1ccc(/C=C2/C(=O)N(c3ccc([N+](=O)[O-])cc3)N=C2N2CCOCC2)cc1,3.1,4.0,10.3,/,-5.0,/,/
CC1=C(SCCC#N)S/C(=C2\SC(C)=C(SCCC#N)S2)S1,2.7,2.4,-5.9,45.5*,-4.6,-6.7,69.3*
Cc1ccc(N2CCN(C(=O)C(=O)c3ccc4c(c3)OCO4)CC2)cc1,/,/,/,12.1,/,-6.7,/
O=C(CCl)Nc1cccc(S(=O)(=O)NC2=NCCC2)c1,-1.6,-3.2,-6.2,45.7*,21.9,21.3,10.1
CC(=O)Nc1ccc(S(=O)(=O)N[C@@H](C)C(=O)OCC(=O)Nc2ccc3c(c2)OCCO3)cc1,/,/,/,17.2,/,-6.6,/
COc1ccc(OC)c(C(=O)c2c(C)oc3cc([N+](=O)[O-])c(O)c([N+](=O)[O-])c23)c1,5.5,6.1,-16.9,18.7,4.4,-10.2,/
O=C(O)c1cc([N+](=O)[O-])ccc1N1CCCCC1,-5.1,-7.7,-13.3,41.5*,15.4,18.1,16.4
COC(=O)c1ccc(NC(=O)CN2C(=O)CC(C)S(=O)(=O)c3ccccc32)cc1 (stereo not given),-2.8,-9.2,-21.9,7.6,/,-1.7,/
O=C1C=C(c2ccccc2)C(c2ccccc2)C1O (stereo not given),/,/,/,24.2,/,-4.4,/
COc1ccc(C(=O)OCCCN(C)C)cc1OC,8.2,1.8,7.6,41.2*,0.0,3.1,-7.3
CCOc1[nH]n(-c2ccccc2)c(=O)c1C=Nc1ccc(C(=O)OC)cc1,13.3,4.5,13.3,53.5*,8.4,-7.4,20.0
CC1CC(=O)Nc2cc([N+](=O)[O-])ccc2N1 (stereo not given),2.6,0.6,-8.0,43.5*,20.5,4.2,29.6
CC(C)(O)C(=O)N=Nc1c(O)[nH]c2ccccc12,0.9,-3.6,-16.0,16.9,26.3,-1.7,/
CC(C)(C)c1nnc(NS(=O)(=O)c2cc(Cl)ccc2Cl)s1,-5.6,5.4,-3.0,5.7,/,4.3,/
CC1CC(=O)N(c2ccc(NCCc3ccc(O)cc3)c([N+](=O)[O-])c2)C1=O (stereo not given),-7.4,-1.7,10.4,42.4*,13.6,6.2,20.3
COc1ccc(C(=O)Nc2ccc3oc(-c4cccc(F)c4)nc3c2)cc1OC,-6.4,-5.4,-4.0,-421.7,16.3,11.5,/
Nc1cc2c3c(cccc3c1)C(=O)N(CCN1CCCC1)C2=O,/,/,/,24.4,14.3,24.7,/
O=C(N/N=C/CCc1ccccc1)c1ccccc1,5.9,-3.5,-7.9,47.4*,8.6,-19.0,16.1
CCN(CC)CC(=O)Nc1ccc2c(c1)N(C(=O)CN(CC)CC)c1ccccc1CC2,6.5,3.9,7.4,39.6*,11.8,-3.7,55.3*
CC(C)C[C@@H]1O[C@H](C(C)C)Cc2[nH][nH]c(=O)c21,/,/,/,6.9,/,-14.7,/
Cc1ccc([N+](=O)[O-])cc1N(CC(=O)Nc1ccc(S(=O)(=O)Nc2cccc(C(F)(F)F)c2)cc1)S(C)(=O)=O,-2.8,-4.7,-19.4,19.0,17.6,6.1,/
O=S(=O)(Nc1ccc(N=Nc2ccc(O)c3ccccc23)cc1)c1ccccc1,-2.9,-3.0,1.6,37.6,18.1,-2.8,/
CN(C)C1(CN=Cc2cc(Cl)cc([N+](=O)[O-])c2O)CCCCC1,3.3,1.1,24.5,40.3*,/,5.2,24.2
SMILES,SENP7 inh,SENP8 block-1,SENP6 inh,SENP8 block-2,PPC-1+TRAIL kill,TRAIL sens C8,SENP8 conf
O=C1C(=C(I)I)c2ccccc2-c2ccccc21,/,/,/,39.9*,/,93.7*,-1.0
CCOc1ccc(NS(=O)(=O)c2ccc(Cl)c(N=Nc3c(O)[nH]c(=S)[nH]c3=O)c2)cc1Br,/,/,/,40.0*,/,6.6,29.8
CC1CCC2C(=O)N(c3ccc(NC4CCN(Cc5ccccc5)CC4)c([N+](=O)[O-])c3)C(=O)C2C1 (stereo not given),-6.8,-11.8,21.0,47.2*,7.6,-5.6,14.7
CN(CC(=O)Nc1cc(Cl)ccc1C#N)C1CCS(=O)(=O)C1 (stereo not given),-0.5,-10.8,-10.3,-6.6,/,-4.1,/
COc1ccc2ccn(S(=O)(=O)c3ccccc3)c2c1,-1.8,8.0,7.3,7.7,/,-2.5,/
O=C1C2=C(c3ccccc31)[N+](=O)C1CCCCC1N2[O-] (stereo not given),30.6,27.8,49.9,83.6*,9.2,-8.3,60.7*
COc1cccc(N2[C@@H](CC(=O)O)c3ccc(/C=C/C(=O)O)cc3S2(=O)=O)c1,7.2,-3.8,4.6,-50.6,/,3.0,/
NS(=O)(=O)c1ccc(N/N=C/c2ccc[nH]2)c([N+](=O)[O-])c1,8.0,-4.6,-11.3,35.2*,-5.0,3.6,16.7
Cc1cccc(C)c1NC(=O)c1cnccn1,5.0,-12.8,-15.0,11.8,/,-8.8,/
O=S(=O)(c1ccc(F)cc1)c1nc(-c2ccccc2)oc1N1CCOCC1,-8.3,-7.7,6.0,-3.5,/,4.9,/
COc1ccc(Cc2nnc(SCC(=O)N3CCc4ccccc4C3)o2)cc1,-10.4,0.0,-11.6,39.3*,17.2,-1.8,76.1*
CC(Nc1cc(N2CCCC2)ccc1[N+](=O)[O-])c1ccccc1 (stereo not given),1.1,-1.9,6.7,45.3*,14.3,21.2,-2.0
CCC(CC)=NNc1ccc(S(N)(=O)=O)cc1[N+](=O)[O-],-2.3,6.2,8.8,47.0*,-3.0,4.4,9.2
CC(C)c1nnc(NC(=O)c2sc3ccccc3c2Cl)s1,1.9,32.9,29.6,-44.1,19.0,20.2,/
Cc1ccc(-c2nc3[nH]c(=O)cc(NC(=O)c4cccs4)n3n2)cc1,5.2,10.1,12.1,5.1,5.1,19.7,/
CC(=O)c1cccc(NC(=O)N2CCCC2C(=O)Nc2cccc(C)c2)c1 (stereo not given),-2.8,-7.6,-7.7,42.0*,-2.8,-4.9,-19.6
CC(NC(=O)c1ccc(Cn2cc([N+](=O)[O-])cn2)o1)c1ccccc1 (stereo not given),6.3,3.3,0.9,49.6*,-9.0,11.7,15.6
Cc1nc2c(C(=O)Nc3ccc(N4CCCC(O)C4)cc3)snc2c(=O)[nH]1 (stereo not given),-4.7,-1.4,-2.0,57.0*,-3.7,20.2,-3.9
CC1=C(C(N)=O)C(c2ccccc2)n2nc(-c3ccncc3)nc2N1 (stereo not given),3.8,6.0,12.6,0.5,-4.3,2.0,/
C[n+]1cccc2cccc([O-])c21,/,/,/,95.8*,5.6,-26.8,58.0*
CCCCN1C(=O)C(CC(=O)NC2CCCCC2)CC(C(=O)N(C)C)=C1C (stereo not given),/,/,/,1.1,/,-3.7,/
Cc1cccc(NC(=O)c2cc([N+](=O)[O-])ccc2N2CCCCC2)n1,1.9,-10.8,3.3,33.5,11.1,-4.0,/
